Targets with a hit are over-represented here; the source holds about 8,800 in all. About 0.5% of all pairs of compound and target were hits.
What was measured:
Assay in all cases: log2 fold change, soluble protein after heating vs DMSO (PISA); higher = thermal stabilisation; K562 lysate, 10 uM; active = over 0.2 and 3.5 SD of the protein, either way, in both replicates (recomputed)
erlotinib = compound: C#Cc1cccc(Nc2ncnc3cc(OCCOC)c(OCCOC)cc23)c1 [erlotinib]
In short: (§1)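 A 30 min treatment with 10 μM compound was applied to crude K562 extract at 1 mg/mL protein in PBS pH 7.4 with 1 mM MgCl2. Heating for 3 min spanned 48°C-58°C, after which aliquots were pooled, adjusted to 0.5% NP-40 at 4°C and spun at 21,000xg for 90 min. TMTpro 16plex LC-MS/MS of the supernatant, with channel sums equalised, gave values recorded as log-two fold change in thermal stability against solvent controls, from duplicates.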

[1] = compound: C/C(=N\NC(=O)C1=CC(=CC=C1)S(=O)(=O)N2CCOCC2)/C3=C(C=CC(=C3)Cl)O
In short: as §1

[2] = compound: C1=CC(=CC=C1C2=NC3=C(N2)C=C(C=C3)C(=O)N)OC4=CC=C(C=C4)Cl
In short: as §1

[3] = compound: C1=CC2=C(C=CC(=C2)/C=C\3/C(=O)NC(=NCC4=CC=CS4)S3)N=C1
In short: as §1

[4] = compound: C1=CC2=NC=CN=C2C=C1/C=C/3\C(=O)NC(=O)S3
In short: as §1

[5] = compound: C1=CC=C(C=C1)C2=NC(=C(N2)C3=CC=NC=C3)C4=CC(=C(C=C4)Cl)O
In short: as §1

[6] = compound: C1=CC=C2C(=C1)C3=NNC4=CC=CC(=C43)C2=O
In short: as §1

[7] = compound: C1CCN(C1)C(=O)NC2=CC=CC(=C2)NC3=NC=C(C(=N3)NCCC4=CN=CN4)Br
In short: as §1

[8] = compound: C1CN(CCC1(CC2=CC=C(C=C2)Cl)N)C3=NC=NC4=C3C=CN4
In short: as §1

IRAK-1-4 Inhibitor I = compound: C1COCCN1CCN2C3=CC=CC=C3N=C2NC(=O)C4=CC(=CC=C4)[N+](=O)[O-] [IRAK-1-4 Inhibitor I]
In short: as §1

Measured: log2 fold change

SEC62 (UniProt Q99442)
Chain of UniProt Q99442 (Q99442 whole entry, looked up): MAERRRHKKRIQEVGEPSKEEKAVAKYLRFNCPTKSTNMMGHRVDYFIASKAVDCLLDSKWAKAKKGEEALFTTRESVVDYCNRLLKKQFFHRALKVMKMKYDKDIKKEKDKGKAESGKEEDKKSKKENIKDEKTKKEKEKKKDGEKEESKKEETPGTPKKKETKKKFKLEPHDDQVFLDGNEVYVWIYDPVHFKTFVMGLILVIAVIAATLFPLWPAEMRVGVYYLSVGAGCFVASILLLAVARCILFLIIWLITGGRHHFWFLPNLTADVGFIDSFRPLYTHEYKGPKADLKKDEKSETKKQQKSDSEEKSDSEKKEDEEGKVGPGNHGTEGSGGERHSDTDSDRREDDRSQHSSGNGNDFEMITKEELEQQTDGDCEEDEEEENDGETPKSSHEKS
inactive: erlotinib -0.046 | [1] -0.008 | [2] 0.018 | [3] 0.046 | [4] -0.021 | [5] 0.036 | [6] -0.022 | [7] -0.017 | [8] -0.009 | IRAK-1-4 Inhibitor I 0.042

RBBP8 isoform 2 (UniProt Q99708)
inactive: erlotinib 0.073 | [1] -0.129 | [2] -0.031 | [3] 0.074 | [5] -0.004 | [6] -0.019 | [7] -0.017 | [8] -0.032 | IRAK-1-4 Inhibitor I 0.033
active: [4] 0.295

RNF113A (UniProt O15541)
Chain of UniProt O15541 (O15541 whole entry, looked up): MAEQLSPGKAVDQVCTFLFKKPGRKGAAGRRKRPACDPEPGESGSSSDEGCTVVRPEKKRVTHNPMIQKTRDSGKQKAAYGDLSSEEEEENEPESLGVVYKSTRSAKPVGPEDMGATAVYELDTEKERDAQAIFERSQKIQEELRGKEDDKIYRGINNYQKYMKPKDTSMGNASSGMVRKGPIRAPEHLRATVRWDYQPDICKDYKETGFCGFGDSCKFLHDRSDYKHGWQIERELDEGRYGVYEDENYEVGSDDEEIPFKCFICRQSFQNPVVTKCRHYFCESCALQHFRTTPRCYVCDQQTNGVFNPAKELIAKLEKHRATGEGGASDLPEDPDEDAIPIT
inactive: erlotinib -0.039 | [1] -0.039 | [2] 0.036 | [3] 0.027 | [4] -0.008 | [5] -0.01 | [6] -0.02 | [7] -0.005 | [8] 0.01 | IRAK-1-4 Inhibitor I 0.02

SCCPDH (UniProt Q8NBX0)
Chain of UniProt Q8NBX0 (Q8NBX0 whole entry, looked up): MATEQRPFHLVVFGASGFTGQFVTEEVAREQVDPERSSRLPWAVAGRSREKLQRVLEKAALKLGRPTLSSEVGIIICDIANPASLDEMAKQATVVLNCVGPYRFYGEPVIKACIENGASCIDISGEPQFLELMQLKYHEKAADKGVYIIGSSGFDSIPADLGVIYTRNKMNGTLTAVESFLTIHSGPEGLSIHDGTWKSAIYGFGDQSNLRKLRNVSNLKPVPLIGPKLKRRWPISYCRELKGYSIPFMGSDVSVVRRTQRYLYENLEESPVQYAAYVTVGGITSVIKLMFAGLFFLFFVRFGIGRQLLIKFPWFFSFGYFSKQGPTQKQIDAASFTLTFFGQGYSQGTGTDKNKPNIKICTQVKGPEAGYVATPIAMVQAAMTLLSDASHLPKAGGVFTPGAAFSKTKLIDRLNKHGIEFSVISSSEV
inactive: erlotinib -0.213 | [1] -0.055 | [2] -0.027 | [3] 0.083 | [4] -0.243 | [5] 0.052 | [6] 0.185 | [7] -0.03 | [8] 0.026 | IRAK-1-4 Inhibitor I 0.016

RALGAPB (UniProt Q86X10)
inactive: erlotinib 0.024 | [1] -0.047 | [2] 0.051 | [3] 0.018 | [4] 0 | [5] -0.038 | [6] -0.074 | [7] -0.008 | [8] 0.049 | IRAK-1-4 Inhibitor I 0.033

SEC61G (UniProt P60059)
inactive: erlotinib 0.065 | [1] -0.196 | [2] -0.111 | [3] 0.032 | [4] 0.043 | [5] 0.032 | [6] -0.126 | [7] -0.096 | [8] 0.065 | IRAK-1-4 Inhibitor I 0.083

RETSAT (UniProt Q6NUM9)
inactive: erlotinib -0.092 | [1] 0.054 | [2] 0.026 | [3] 0.021 | [4] -0.092 | [5] -0.004 | [6] -0.152 | [7] -0.077 | [8] -0.052 | IRAK-1-4 Inhibitor I 0.148

SDHA (UniProt P31040)
inactive: erlotinib 0.001 | [1] 0.034 | [2] 0.109 | [3] -0.006 | [4] 0.005 | [5] -0.005 | [6] 0.025 | [7] -0.009 | [8] 0.004 | IRAK-1-4 Inhibitor I 0.011

RAD51C (UniProt O43502)
inactive: erlotinib 0 | [1] -0.053 | [2] 0.023 | [3] -0.074 | [4] -0.003 | [5] 0.001 | [6] -0.004 | [7] 0.017 | [8] 0.02 | IRAK-1-4 Inhibitor I -0.051

RELN (UniProt P78509)
Chain of UniProt P78509 (P78509 whole entry, looked up): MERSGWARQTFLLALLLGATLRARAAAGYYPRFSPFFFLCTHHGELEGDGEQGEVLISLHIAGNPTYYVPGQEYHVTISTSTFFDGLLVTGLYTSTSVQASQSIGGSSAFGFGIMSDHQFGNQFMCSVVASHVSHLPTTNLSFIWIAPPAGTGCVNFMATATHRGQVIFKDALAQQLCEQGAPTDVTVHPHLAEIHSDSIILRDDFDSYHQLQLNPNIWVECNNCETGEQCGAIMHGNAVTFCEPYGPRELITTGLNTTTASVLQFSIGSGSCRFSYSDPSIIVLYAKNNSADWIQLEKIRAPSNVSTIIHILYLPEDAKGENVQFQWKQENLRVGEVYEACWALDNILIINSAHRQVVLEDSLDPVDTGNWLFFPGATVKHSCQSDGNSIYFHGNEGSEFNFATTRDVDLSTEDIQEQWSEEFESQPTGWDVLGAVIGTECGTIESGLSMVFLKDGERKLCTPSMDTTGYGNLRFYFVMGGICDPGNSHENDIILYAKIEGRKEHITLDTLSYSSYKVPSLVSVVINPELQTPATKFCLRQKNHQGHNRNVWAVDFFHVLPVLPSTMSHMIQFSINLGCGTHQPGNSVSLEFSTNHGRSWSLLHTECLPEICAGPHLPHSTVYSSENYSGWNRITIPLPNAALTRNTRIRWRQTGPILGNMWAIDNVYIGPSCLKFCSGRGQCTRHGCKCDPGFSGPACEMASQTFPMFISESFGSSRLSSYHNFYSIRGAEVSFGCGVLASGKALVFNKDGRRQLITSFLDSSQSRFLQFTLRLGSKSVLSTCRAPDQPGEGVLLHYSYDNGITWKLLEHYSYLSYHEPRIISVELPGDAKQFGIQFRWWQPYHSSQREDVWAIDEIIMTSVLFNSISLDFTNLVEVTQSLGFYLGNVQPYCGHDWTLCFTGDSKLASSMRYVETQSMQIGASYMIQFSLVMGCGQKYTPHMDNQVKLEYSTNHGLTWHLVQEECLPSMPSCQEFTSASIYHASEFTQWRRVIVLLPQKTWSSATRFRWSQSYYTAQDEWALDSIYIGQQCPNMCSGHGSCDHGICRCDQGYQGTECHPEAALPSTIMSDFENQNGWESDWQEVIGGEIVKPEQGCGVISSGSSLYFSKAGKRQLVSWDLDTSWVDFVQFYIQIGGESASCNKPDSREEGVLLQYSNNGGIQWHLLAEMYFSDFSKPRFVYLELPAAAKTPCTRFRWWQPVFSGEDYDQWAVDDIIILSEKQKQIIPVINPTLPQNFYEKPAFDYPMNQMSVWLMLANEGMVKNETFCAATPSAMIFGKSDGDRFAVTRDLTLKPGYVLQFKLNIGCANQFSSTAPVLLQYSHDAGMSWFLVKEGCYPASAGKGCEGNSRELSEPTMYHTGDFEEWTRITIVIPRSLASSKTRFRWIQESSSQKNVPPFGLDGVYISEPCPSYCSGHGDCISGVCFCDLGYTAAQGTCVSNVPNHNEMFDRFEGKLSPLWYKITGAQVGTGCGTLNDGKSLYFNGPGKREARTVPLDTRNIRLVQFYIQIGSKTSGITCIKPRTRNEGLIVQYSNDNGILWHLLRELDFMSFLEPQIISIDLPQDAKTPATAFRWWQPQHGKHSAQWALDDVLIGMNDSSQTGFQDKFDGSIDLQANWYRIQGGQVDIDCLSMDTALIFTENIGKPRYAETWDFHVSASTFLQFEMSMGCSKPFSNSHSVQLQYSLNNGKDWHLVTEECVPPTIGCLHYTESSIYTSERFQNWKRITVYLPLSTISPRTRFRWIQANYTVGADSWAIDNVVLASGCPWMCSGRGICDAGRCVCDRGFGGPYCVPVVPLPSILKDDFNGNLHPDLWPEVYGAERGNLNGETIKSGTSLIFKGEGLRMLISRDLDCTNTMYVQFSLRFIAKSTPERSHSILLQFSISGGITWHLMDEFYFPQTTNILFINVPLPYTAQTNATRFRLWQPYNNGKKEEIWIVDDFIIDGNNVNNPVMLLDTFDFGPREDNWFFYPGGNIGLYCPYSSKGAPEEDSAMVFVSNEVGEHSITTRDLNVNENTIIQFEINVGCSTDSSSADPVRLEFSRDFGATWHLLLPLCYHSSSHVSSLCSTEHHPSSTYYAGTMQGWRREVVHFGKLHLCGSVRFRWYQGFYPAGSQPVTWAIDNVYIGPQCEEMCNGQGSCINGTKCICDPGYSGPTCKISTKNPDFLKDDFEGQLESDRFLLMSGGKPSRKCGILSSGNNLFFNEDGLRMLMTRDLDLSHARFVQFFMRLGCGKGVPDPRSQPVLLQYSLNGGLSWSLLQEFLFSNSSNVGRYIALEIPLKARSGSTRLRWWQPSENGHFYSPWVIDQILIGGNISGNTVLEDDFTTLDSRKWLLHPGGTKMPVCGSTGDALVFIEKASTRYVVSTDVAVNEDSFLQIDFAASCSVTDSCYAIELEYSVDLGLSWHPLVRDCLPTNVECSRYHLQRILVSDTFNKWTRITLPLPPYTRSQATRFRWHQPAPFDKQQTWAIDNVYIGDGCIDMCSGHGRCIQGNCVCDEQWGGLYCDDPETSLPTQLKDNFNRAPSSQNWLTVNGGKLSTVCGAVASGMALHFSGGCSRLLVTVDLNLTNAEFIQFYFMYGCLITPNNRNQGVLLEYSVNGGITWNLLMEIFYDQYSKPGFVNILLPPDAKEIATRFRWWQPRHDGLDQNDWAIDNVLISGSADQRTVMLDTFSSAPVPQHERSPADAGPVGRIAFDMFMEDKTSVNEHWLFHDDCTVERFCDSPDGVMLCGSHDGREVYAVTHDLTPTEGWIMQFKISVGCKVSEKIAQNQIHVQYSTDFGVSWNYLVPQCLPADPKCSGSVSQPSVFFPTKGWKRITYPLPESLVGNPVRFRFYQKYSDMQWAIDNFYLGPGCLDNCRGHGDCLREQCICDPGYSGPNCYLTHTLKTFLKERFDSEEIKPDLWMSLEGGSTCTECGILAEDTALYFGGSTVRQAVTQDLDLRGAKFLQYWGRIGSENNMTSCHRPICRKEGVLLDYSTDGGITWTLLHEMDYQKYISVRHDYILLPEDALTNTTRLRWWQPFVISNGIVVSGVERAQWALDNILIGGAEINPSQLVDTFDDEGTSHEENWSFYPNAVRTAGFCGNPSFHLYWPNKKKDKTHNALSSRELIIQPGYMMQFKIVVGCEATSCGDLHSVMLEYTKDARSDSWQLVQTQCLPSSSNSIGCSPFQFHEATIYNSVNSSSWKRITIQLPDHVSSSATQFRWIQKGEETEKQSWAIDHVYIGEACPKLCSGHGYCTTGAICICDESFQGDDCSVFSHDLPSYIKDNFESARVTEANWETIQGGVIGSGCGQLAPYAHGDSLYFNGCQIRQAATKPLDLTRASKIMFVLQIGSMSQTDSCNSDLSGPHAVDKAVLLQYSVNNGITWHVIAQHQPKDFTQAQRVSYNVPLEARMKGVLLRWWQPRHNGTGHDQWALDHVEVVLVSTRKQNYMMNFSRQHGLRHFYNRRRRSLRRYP
inactive: erlotinib 0.012 | [1] 0.004 | [2] 0.014 | [3] 0.025 | [4] 0.001 | [5] 0.033 | [6] -0.015 | [7] 0.042 | [8] 0.058 | IRAK-1-4 Inhibitor I 0.002

RAP1GAP isoform 4 (UniProt P47736)
inactive: erlotinib 0.087 | [1] -0.028 | [2] -0.011 | [3] -0.018 | [4] -0.019 | [5] -0.012 | [6] -0.005 | [7] 0.02 | [8] 0.056 | IRAK-1-4 Inhibitor I 0.041

RIC1 (UniProt Q4ADV7)
inactive: erlotinib 0 | [1] -0.239 | [2] -0.074 | [3] 0.025 | [4] -0.176 | [5] 0.044 | [6] 0.035 | [7] 0.038 | [8] 0.057 | IRAK-1-4 Inhibitor I 0.022

RHAG (UniProt Q02094)
Chain of UniProt Q02094 (Q02094 whole entry, looked up): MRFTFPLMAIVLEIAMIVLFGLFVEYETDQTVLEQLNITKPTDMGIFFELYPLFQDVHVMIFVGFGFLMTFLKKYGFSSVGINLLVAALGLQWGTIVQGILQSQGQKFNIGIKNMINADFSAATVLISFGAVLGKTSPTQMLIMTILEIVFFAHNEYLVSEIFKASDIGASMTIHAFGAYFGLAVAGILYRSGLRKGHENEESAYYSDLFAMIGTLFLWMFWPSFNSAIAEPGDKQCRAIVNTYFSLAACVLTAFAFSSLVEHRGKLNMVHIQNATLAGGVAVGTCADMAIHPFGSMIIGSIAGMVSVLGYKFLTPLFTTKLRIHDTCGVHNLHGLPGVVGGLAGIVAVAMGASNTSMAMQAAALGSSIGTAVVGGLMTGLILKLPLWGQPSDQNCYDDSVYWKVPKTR
inactive: erlotinib 0.017 | [1] -0.123 | [2] -0.087 | [3] 0.086 | [4] -0.007 | [5] -0.012 | [6] -0.145 | [7] -0.126 | [8] -0.014 | IRAK-1-4 Inhibitor I 0.081

REEP5 (UniProt Q00765)
inactive: erlotinib 0.017 | [1] -0.041 | [2] 0.022 | [3] 0.036 | [4] 0.001 | [5] -0.008 | [6] -0.077 | [7] -0.008 | [8] 0.015 | IRAK-1-4 Inhibitor I 0.025

SAR1A (UniProt Q9NR31)
inactive: erlotinib -0.268 | [1] -0.112 | [2] 0.05 | [3] -0.019 | [4] -0.063 | [5] -0.056 | [6] 0.048 | [7] -0.08 | [8] 0.001 | IRAK-1-4 Inhibitor I -0.029

RIOK2 (UniProt Q9BVS4)
inactive: erlotinib -0.018 | [1] -0.045 | [2] -0.015 | [3] 0.07 | [4] 0.038 | [5] 0.029 | [7] -0.01 | [8] -0.019 | IRAK-1-4 Inhibitor I -0.005
active: [6] 0.395

RALA (UniProt P11233)
inactive: erlotinib 0.007 | [1] -0.146 | [2] -0.035 | [3] -0.04 | [4] 0.031 | [5] -0.012 | [6] 0.003 | [7] -0.016 | [8] 0.002 | IRAK-1-4 Inhibitor I 0.04

RPLP0P6 (UniProt Q8NHW5)
inactive: erlotinib -0.003 | [1] -0.069 | [2] -0.034 | [3] 0.026 | [4] -0.05 | [5] 0.009 | [6] 0.03 | [7] 0.024 | [8] 0.004 | IRAK-1-4 Inhibitor I 0.008

QTRT2 isoform 4 (UniProt Q9H974)
inactive: erlotinib -0.024 | [1] 0.082 | [2] -0.032 | [3] -0.019 | [4] -0.048 | [5] -0.009 | [6] -0.007 | [7] 0.007 | [8] 0.022 | IRAK-1-4 Inhibitor I 0.006

RALGAPA1 isoform 6 (UniProt Q6GYQ0)
inactive: erlotinib 0.056 | [1] -0.093 | [2] 0.098 | [3] 0.065 | [4] -0.105 | [5] -0.064 | [6] -0.015 | [7] -0.042 | [8] 0.031 | IRAK-1-4 Inhibitor I 0.004

RPTOR (UniProt Q8N122)
inactive: erlotinib 0.032 | [1] 0.002 | [2] 0.062 | [3] 0.013 | [4] 0.017 | [5] -0.002 | [6] -0.002 | [7] -0.036 | [8] -0.015 | IRAK-1-4 Inhibitor I 0.003

RBBP7 (UniProt Q16576)
inactive: erlotinib -0.038 | [1] -0.032 | [2] -0.021 | [3] -0.005 | [4] 0.007 | [5] -0.014 | [6] -0.008 | [7] 0.045 | [8] -0.022 | IRAK-1-4 Inhibitor I -0.082

SCD (UniProt O00767)
inactive: erlotinib 0.075 | [1] -0.093 | [2] 0.027 | [3] 0.056 | [4] -0.012 | [5] 0.009 | [6] 0.011 | [7] -0.24 | [8] -0.021 | IRAK-1-4 Inhibitor I 0.07

SERPINI1 (UniProt Q99574)
inactive: erlotinib -0.003 | [1] -0.021 | [2] -0.037 | [3] 0.027 | [4] 0.054 | [5] -0.007 | [6] -0.117 | [7] 0.029 | [8] 0.038 | IRAK-1-4 Inhibitor I 0.031

SERINC3 (UniProt Q13530)
inactive: erlotinib 0.068 | [1] 0.145 | [2] 0.065 | [3] 0.073 | [4] 0.021 | [5] -0.02 | [6] -0.101 | [7] -0.03 | [8] 0.024 | IRAK-1-4 Inhibitor I 0.018

RCC1 isoform 2 (UniProt P18754)
inactive: erlotinib 0.016 | [1] 0.005 | [2] -0.033 | [3] 0 | [4] 0.017 | [5] 0.007 | [6] -0.024 | [7] -0.008 | [8] -0.043 | IRAK-1-4 Inhibitor I -0.022

RASA2 (UniProt Q15283)
inactive: erlotinib 0.016 | [1] -0.001 | [2] -0.054 | [3] -0.071 | [4] -0.028 | [5] 0.018 | [6] -0.069 | [7] -0.024 | [8] 0.028 | IRAK-1-4 Inhibitor I -0.003
